Reference: PubChem BioAssay (NCATS)
Records with an inconclusive call do not appear. Activity calls are given as the source filed them. The call rests on the fitted dose curve; in most records, active means well fitted curve in the direction sought with a large enough effect; inconclusive means small, poorly fitted or top-dose-only effect, or another doubt; inactive means no such curve, though single readings can be large; an effect the other way counts as inactive or inconclusive.

Columns and labels:
CRL-7250 = normal cell line; assay: Cytotoxic Profiling of Annotated Libraries Using Quantitative High-Throughput Screening (AID 1296008); conditions: Five cell lines viability, CellTiter-Glo ATP luminescence, 48-72 h; max response: hits give low values; further: nearly all actives have a fitted effect of over 60% in size; further: potency means the concentration at half of the fitted maximal effect; on max response: on the % scale 0 is the no-effect control and ±100 the full control effect
Procedure, shortened: (§1)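 Compounds were pin-transferred onto cells and incubated 48 or 72 hr at 37 degree Celsius, 95% humidity. CellTiter-Glo was added, plates sat 10 min at room temperature, then ATP-coupled luminescence was imaged as the viability read-out.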

HEK293 = assay: as above; conditions: Five cell lines viability, CellTiter-Glo ATP luminescence, 48-72 h; max response: hits give low values
Procedure, shortened: as §1

HaCat [1] = assay: as above; conditions: Five cell lines viability, CellTiter-Glo ATP luminescence, 48-72 h; max response: hits give low values
Procedure, shortened: as §1

NIH3T3 [2] = assay: as above; conditions: Five cell lines viability, CellTiter-Glo ATP luminescence, 48-72 h; max response: hits give low values
Procedure, shortened: as §1

HACAT [3] = assay: qHTS assay to identify novel small-molecules to repurpose for Merkel cell carcinoma treatment (AID 1296009); conditions: MCC and control cell lines, CellTiter-Glo viability, 72 h; at 44.8 µM (top of the series) unless noted; further: nearly all actives have a fitted effect of over 60% in size
Procedure, shortened: (§2)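 qHTS format: cells treated with library compounds in DMSO across 8 (NPC) or 11 (MIPE) concentrations. Readout after 72 hr at 37 degree celsius was CellTiter-Glo luminescence.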

C33A = assay: Primary qHTS to identify gynecologic anti-cancer compounds using libraries of approved drugs and bioactive compounds (AID 1345084); conditions: Gynecologic cancer cell panel viability, ATPlite luminescence, 48 h; series mostly up to 57.5 µM; further: nearly all actives have a fitted effect of over 55% in size; further: potency means the concentration at half of the fitted maximal effect
Procedure, shortened: (§3)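 48 h compound exposure at 37 C, 5% CO2; five-point qHTS. ATPlite luminescence readout of cell ATP.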

CAOV3 = assay: as above; conditions: Gynecologic cancer cell panel viability, ATPlite luminescence, 48 h; series mostly up to 57.5 µM
Procedure, shortened: as §3

CASKI = assay: as above; conditions: Gynecologic cancer cell panel viability, ATPlite luminescence, 48 h; series mostly up to 57.5 µM
Procedure, shortened: as §3

Es-2 = assay: as above; conditions: Gynecologic cancer cell panel viability, ATPlite luminescence, 48 h; series mostly up to 57.5 µM
Procedure, shortened: as §3

HeLa = assay: as above; conditions: Gynecologic cancer cell panel viability, ATPlite luminescence, 48 h; series mostly up to 57.5 µM
Procedure, shortened: as §3

Hek293T = assay: as above; conditions: Gynecologic cancer cell panel viability, ATPlite luminescence, 48 h, control line for the selectivity index; series mostly up to 57.5 µM
Procedure, shortened: as §3

JEG-3 = assay: as above; conditions: Gynecologic cancer cell panel viability, ATPlite luminescence, 48 h; series mostly up to 57.5 µM
Procedure, shortened: as §3

OV90 = assay: as above; conditions: Gynecologic cancer cell panel viability, ATPlite luminescence, 48 h; series mostly up to 57.5 µM
Procedure, shortened: as §3

PA-1 = assay: as above; conditions: Gynecologic cancer cell panel viability, ATPlite luminescence, 48 h; series mostly up to 57.5 µM
Procedure, shortened: as §3

SKOV3 = assay: as above; conditions: Gynecologic cancer cell panel viability, ATPlite luminescence, 48 h; series mostly up to 57.5 µM
Procedure, shortened: as §3

NIH3T3 [4] = assay: qHTS assay to identify novel small-molecules to repurpose for Merkel cell carcinoma treatment (AID 1296009); conditions: MCC and control cell lines, CellTiter-Glo viability, 72 h; series mostly up to 44.8 µM; further: nearly all actives have a fitted effect of over 60% in size
Procedure, shortened: as §2

CC[C@@H](Nc1c(Nc2cccc(C(=O)N(C)C)c2O)c(=O)c1=O)c1cc(C(C)C)co1
inactive: max response (CRL-7250) 4.29% | max response (HEK293) -14.3% | outcome (HaCat [1]) | max response (NIH3T3 [2]) -6.94% | outcome (HACAT [3]) | Potency (C33A) | Potency (CAOV3) | Potency (CASKI) | Potency (Es-2) | Potency (HeLa) | Potency (Hek293T) | Potency (JEG-3) | Potency (OV90) | Potency (PA-1) | Potency (SKOV3)

Cc1ccc(NC(=O)c2ccc(CN3CCNCC3)cc2)cc1Nc1nccc(-c2cccnc2)n1
active: Potency (HEK293) 10.3 µM | Potency (CAOV3) 22.4 µM | Potency (CASKI) 17.8 µM | Potency (Es-2) 15.8 µM | Potency (Hek293T) 11.2 µM | Potency (JEG-3) 17.8 µM | Potency (OV90) 14.1 µM | Potency (PA-1) 12.6 µM
inactive: max response (CRL-7250) -21.4% | outcome (HaCat [1]) | outcome (NIH3T3 [2]) | outcome (HACAT [3]) | Potency (NIH3T3 [4])

C#CCCCn1cc(-c2cccc3c2N[C@H](C)CC(=O)N3)cn1
active: Potency (HeLa) 0.891 µM | Potency (PA-1) 7.08 µM
inactive: max response (CRL-7250) -3.86% | max response (HEK293) -13.5% | max response (HaCat [1]) 0.674% | max response (NIH3T3 [2]) -3.84% | Potency (C33A) | Potency (CAOV3) | Potency (CASKI) | Potency (Es-2) | Potency (Hek293T) | Potency (JEG-3) | Potency (OV90) | Potency (SKOV3)

CCOC(=O)[C@@]1(CCCCCCOc2ccc(Cl)cc2)CO1
inactive: max response (CRL-7250) -16.7% | max response (HaCat [1]) 3.74% | max response (NIH3T3 [2]) -15.5%
active: Potency (HEK293) 8.31 µM

CC(/C=C/C(=O)NO)=C\[C@@H](C)C(=O)c1ccc(N(C)C)cc1
active: Potency (CRL-7250) 2.91 µM | Potency (HEK293) 1.16 µM | Potency (HaCat [1]) 0.92 µM | Potency (NIH3T3 [2]) 1.3 µM | Potency (C33A) 3.55 µM | Potency (CAOV3) 4.47 µM | Potency (CASKI) 1.58 µM | Potency (Es-2) 5.62 µM | Potency (HeLa) 3.55 µM | Potency (Hek293T) 3.16 µM | Potency (JEG-3) 1.41 µM | Potency (OV90) 2.24 µM | Potency (PA-1) 1 µM | Potency (SKOV3) 1.58 µM

Cc1cc(-c2ncc(-c3cccnc3)cc2/C=C/c2ccccc2)cnc1-c1cccnc1
active: Potency (HEK293) 2.59 µM
inactive: outcome (CRL-7250) | outcome (HaCat [1]) | max response (NIH3T3 [2]) 3.84% | outcome (HACAT [3]) | Potency (C33A) | Potency (CAOV3) | Potency (CASKI) | Potency (Es-2) | Potency (HeLa) | Potency (Hek293T) | Potency (JEG-3) | Potency (OV90) | Potency (PA-1) | Potency (SKOV3)

COC(=O)c1cc2c(C(F)(F)F)cc(-c3ccccc3)cc2n1O
inactive: max response (CRL-7250) -4.54% | max response (HEK293) 0.379% | outcome (HaCat [1]) | outcome (NIH3T3 [2]) | outcome (HACAT [3]) | Potency (NIH3T3 [4]) | Potency (C33A) | Potency (CASKI) | Potency (Es-2) | Potency (HeLa) | Potency (Hek293T) | Potency (JEG-3) | Potency (OV90) | Potency (PA-1) | Potency (SKOV3)

Cc1ccccc1C(C(=O)NC1CCCCC1)N(C(=O)Cn1cnc2ccccc21)c1cccc(F)c1 (centres undefined)
inactive: max response (CRL-7250) -31.4% | Potency (C33A) | Potency (CAOV3) | Potency (CASKI) | Potency (Es-2) | Potency (HeLa) | Potency (Hek293T) | Potency (JEG-3) | Potency (OV90) | Potency (PA-1) | Potency (SKOV3)
active: Potency (HEK293) 16.4 µM | Potency (HaCat [1]) 8.2 µM | Potency (NIH3T3 [2]) 18.4 µM

O=C(Cc1cccc(OC(F)(F)F)c1)Nc1ccc(CCCCc2nnc(NC(=O)Cc3ccccn3)s2)nn1
active: Potency (CRL-7250) 0.0166 µM | Potency (HEK293) 16.6 µM | Potency (HaCat [1]) 23.4 µM | Potency (NIH3T3 [2]) 26.3 µM

CC[C@H]1CN(c2nc(N)c(C(N)=O)nc2Cl)CCN1C1CCN(Cc2ccc(Cl)cc2)CC1
inactive: max response (CRL-7250) 4.79% | max response (HEK293) -6.38% | outcome (HaCat [1]) | max response (NIH3T3 [2]) 0.303% | outcome (HACAT [3]) | Potency (C33A) | Potency (CAOV3) | Potency (CASKI) | Potency (Es-2) | Potency (HeLa) | Potency (Hek293T) | Potency (JEG-3) | Potency (OV90) | Potency (PA-1) | Potency (SKOV3)

CC(=O)OC(C)(C)/C=C/C(=O)C(C)(O)C1C(O)CC2(C)C3CC=C(C(C)(C)C(=O)O)C(CC(=O)O)C3(C)C(=O)CC12C (centres undefined)
inactive: max response (CRL-7250) 2% | max response (HEK293) -1.12% | outcome (HaCat [1]) | outcome (NIH3T3 [2]) | outcome (HACAT [3]) inactive [at 17.4 µM] | Potency (NIH3T3 [4]) | Potency (C33A) | Potency (CASKI) | Potency (Es-2) | Potency (HeLa) | Potency (Hek293T) | Potency (JEG-3) | Potency (OV90) | Potency (PA-1)

CS(=O)(=O)c1ccc(Oc2cc(F)cc(C#N)c2)c2c1[C@H](O)C(F)(F)C2
inactive: outcome (CRL-7250) | max response (HEK293) 1.03% | max response (HaCat [1]) -0.258% | max response (NIH3T3 [2]) -14.9%

COc1cc(Br)c(S(=O)(=O)Nc2ccc(Cl)c(O[C@@H]3CCN(C)C3)c2)cc1OC
inactive: outcome (CRL-7250) | outcome (HaCat [1]) | max response (NIH3T3 [2]) -15.8% | outcome (HACAT [3]) | Potency (CAOV3) | Potency (Es-2) | Potency (HeLa) | Potency (JEG-3)
active: Potency (HEK293) 7.31 µM

Cc1cccc(CC(=O)N2CCc3c2ccc(-c2cn(C)c4ncnc(N)c24)c3F)n1
active: Potency (CRL-7250) 1.84 µM | Potency (HEK293) 5.8 µM
inactive: outcome (HaCat [1]) | max response (NIH3T3 [2]) 3.48% | outcome (HACAT [3]) | Potency (C33A) | Potency (CAOV3) | Potency (CASKI) | Potency (Es-2) | Potency (HeLa) | Potency (Hek293T) | Potency (JEG-3) | Potency (OV90) | Potency (PA-1)
